# Mdm2 MdmX PPI – inhibitors of human Mdm2-MdmX association, primary screen, cell-based, luminescence, split luciferase, SaOS-2, uHTS | Protein Mdm4 (Homo sapiens) + E3 ubiquitin-protein ligase Mdm2 (Homo sapiens), … | SaOS-2 split-luciferase Mdm2/MdmX complementation | inhibition, % at 8 µM | 330,000 compounds, 3% hits | AID 485346, 2010;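 active means inhibition of at least 50% at 8 µM in the primary screen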
# Target sequence (O15151 whole entry, looked up): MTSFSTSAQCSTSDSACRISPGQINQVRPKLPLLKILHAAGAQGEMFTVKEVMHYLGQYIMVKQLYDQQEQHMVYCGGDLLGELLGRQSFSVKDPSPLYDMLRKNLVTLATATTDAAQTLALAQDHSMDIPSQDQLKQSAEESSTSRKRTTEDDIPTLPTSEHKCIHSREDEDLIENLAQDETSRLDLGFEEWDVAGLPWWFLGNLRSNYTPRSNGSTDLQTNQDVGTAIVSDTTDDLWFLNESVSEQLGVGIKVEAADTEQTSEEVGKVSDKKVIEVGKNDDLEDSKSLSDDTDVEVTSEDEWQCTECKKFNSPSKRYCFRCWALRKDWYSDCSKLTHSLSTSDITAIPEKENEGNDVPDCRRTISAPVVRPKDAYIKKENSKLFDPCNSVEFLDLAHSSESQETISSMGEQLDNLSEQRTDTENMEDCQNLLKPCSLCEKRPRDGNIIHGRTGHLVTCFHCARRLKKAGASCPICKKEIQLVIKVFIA
# Target sequence (Q00987 whole entry, looked up): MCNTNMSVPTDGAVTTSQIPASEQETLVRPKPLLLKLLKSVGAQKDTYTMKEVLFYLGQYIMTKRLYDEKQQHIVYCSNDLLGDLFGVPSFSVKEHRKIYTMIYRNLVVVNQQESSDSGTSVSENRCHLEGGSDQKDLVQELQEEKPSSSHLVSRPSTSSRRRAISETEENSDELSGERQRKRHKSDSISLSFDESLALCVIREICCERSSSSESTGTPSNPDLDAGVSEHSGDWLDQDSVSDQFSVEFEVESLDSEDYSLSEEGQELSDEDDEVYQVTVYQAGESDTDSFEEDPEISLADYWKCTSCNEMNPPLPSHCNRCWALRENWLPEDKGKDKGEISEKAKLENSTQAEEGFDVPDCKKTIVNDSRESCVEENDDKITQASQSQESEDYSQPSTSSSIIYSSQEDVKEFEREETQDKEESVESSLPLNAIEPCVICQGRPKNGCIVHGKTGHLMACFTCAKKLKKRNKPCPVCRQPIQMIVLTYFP
# Shn3 3UTR inh – reduction of Shn3 3'UTR firefly luciferase signal, primary screen, Schnurri-3 inhibitor project, cell-based, Clone20 osteoblasts, set 2; 360,000 compounds, 0.52% hits; AID 588674, 2011; inhibition, % at 12.5 µM; Clone20 osteoblast Shn3 3'UTR firefly luciferase, 24 h;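 active means mean inhibition of at least 75% with every replicate also reaching 75%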;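 further: 0% = median of neutral control wells and 100% = pilot-screen positive control compound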
# Gli-Sufu block – Gli-Sufu pathway antagonists, primary screen, luciferase luminescence, Sufu-KO-LIGHT cells, uHTS; Sufu-KO-LIGHT fibroblasts, Gli luciferase reporter luminescence; inhibition, % at 5 µM; 340,000 compounds, 0.74% hits; AID 588413, 2011;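 active means inhibition above about 55%, limit read from the data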;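 further: 0% = DMSO-treated cells and 100% = wells with medium but no cells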
# 697 NFkB inh – inhibitors of PMA/ionomycin-induced NF-kB reporter, 697 cells, primary screen, B-cell NF-kB inhibitor project, cell-based, luminescence, uHTS. 697 B-cell NF-kB luciferase reporter, 16 h. inhibition, % at 4 µM. 330,000 compounds, 0.33% hits; in the data active means inhibition above about 35%
# Jurkat NFkB inh – inhibitors of induced NF-kB luciferase reporter, primary screen, TCR NF-kB activation inhibitor project, cell-based, luminescence, uHTS; inhibition, % at 4 µM; AID 435003, 2010; Jurkat, PMA/ionomycin-induced NF-kB luciferase reporter; 330,000 compounds, 0.53% hits; in the data active means inhibition above about 50%
# * marks the source's active call; other numbers are inactive results; ? = inconclusive; / = no result given. Compounds with a hit are over-represented: about 3.8% of the library has one in this group of screens.
SMILES,Mdm2 MdmX PPI,Shn3 3UTR inh,Gli-Sufu block,697 NFkB inh,Jurkat NFkB inh
COc1ccc(N(C(=O)CCl)C(C(=O)NCCc2ccccc2)c2cccs2)cc1Cl (centres undefined),/,?,96*,/,/
O=C(N/N=C/c1cc([N+](=O)[O-])ccc1O)c1cc(-c2ccccc2)nc2ccccc12,43,88*,25,-106,-5
CC(c1ccccc1)N(CCC(c1ccccc1)C1CCOC(C)(C)C1)C(=O)c1ccco1 (centres undefined),31,5,14,-18,21
CCOC(=O)C1CCCN(S(=O)(=O)c2ccc(S(=O)(=O)N3CCCC3)cc2)C1 (centres undefined),17,88*,33,2,37
COc1ccc(S(N)(=O)=O)cc1C(=O)OCC(=O)N1CC(=O)Nc2ccccc21,8,4,-5,-1,14
CCCn1c(C)cc(C(=O)CN2C(=O)c3ccccc3S2(=O)=O)c1C,/,83*,/,/,/
O=C(c1ccccc1)c1c2c(cc3sc4ccccc4[n+]13)-c1cccc3cccc-2c13,/,78,76*,/,/
CN1\C(=C/C=C/C=C/C=[N+](C)C)C(C)(C)c2ccccc21,/,89*,46,/,/
O=C(N/N=C/c1cc([N+](=O)[O-])ccc1Cl)c1cc(-c2ccccc2)nc2ccccc12,32,-7,3,-4,4
Cc1occc1-c1nnc(SCC(=O)c2c(N)n(Cc3ccccc3)c(=O)n(C)c2=O)n1C,-1,0,6,0,3
Cc1cc(C)cc(CN2C(=O)NC3(CCCCCC3)C2=O)c1,11,16,-6,-12,11
O=c1c(Br)c(Br)cnn1-c1ccccc1,/,98*,1,/,/
CC(=O)NC(CC(=O)NC(C)c1ccc(Cl)cc1Cl)c1ccccc1 (centres undefined),12,13,-1,3,-1
C[C@H](NC(=O)[C@@H]1CSC2c3ccccc3C(=O)N21)C(=O)NC1CCCCC1 (some centres undefined),7,15,-15,-9,6
COc1ccc(Br)cc1C(=O)Nc1cccc(-c2nnc(-c3ccco3)o2)c1,25,62,71*,-20,-25
O=C1CC(=O)OC(c2ccc([N+](=O)[O-])cc2)O1,/,98*,/,/,/
CN(C)c1ccc(/C=C/c2ccc3c4ccccc4ccc3[n+]2-c2ccccc2)cc1,/,93*,92*,/,/
CC(C)(C)S(=O)(=O)N1Cc2cc(CO)cc(CCO)c2[C@@H]1CCO,/,-17,1,/,/
S=C(NN=C(c1ccccc1)c1ccccn1)N(Cc1ccccn1)Cc1ccccn1,/,91*,69*,/,/
O=C(O)/C=C/C(=O)NCCCc1ccccc1,4,-24,-7,12,4
COc1ccc(-c2ccc3c(c2)S(=O)(=O)c2cccc(C(=O)N4CCN(c5c(Cl)cncc5Cl)CC4)c2C3=O)cc1OC,9,-18,27,11,13
Cc1ccccc1NC(=O)COC(=O)c1ccccc1SCC(=O)N1CCCC1,-3,-9,3,12,8
Cc1nc2c(O)c3c(c(O)c2nc1C)C1C=CC3CC1,/,97*,4,/,/
COc1ccc(C(=O)N2CCN(c3cccc(C)c3C)CC2)cc1S(=O)(=O)NC1CC1,7,12,10,-27,12
CCc1ccc(NC(=S)NC2CCN(Cc3ccccc3)CC2)cc1,24,-2,31,-15,-13
SMILES,Mdm2 MdmX PPI,Shn3 3UTR inh,Gli-Sufu block,697 NFkB inh,Jurkat NFkB inh
COc1ccc(-c2c(NC(=O)C(C)C)n(C)c3ccccc3c2=O)cc1,13,-11,4,20,14
CC(=O)NC(C)c1cc(Cl)c2cccnc2c1O (centres undefined),40,27,3,-3,-3
COc1ccc(NC(=O)c2sc3nc(C)cc(C)c3c2N)cc1,-98,-104,-69,-78,-54
O=C(O)CCSCC(=O)Nc1c(C(=O)C2CC2)oc2ccccc12,26,-26,1,7,0
Cc1oc(-c2cccs2)nc1CNC[C@H]1O[C@@H](n2cnc3c(N)ncnc32)[C@H](O)[C@@H]1O,16,-8,4,4,-7
CCOC(=O)c1cc2c(=Cc3ccc(N(C)C)cc3)c3ccccc3n2[n+]1C,/,?,76*,/,/
CCCc1c(C(=O)OCC)[nH]c2c1C(=O)CCC2,-3,25,-1,-17,-9
COc1ccccc1/C=C1\CCCC2=C1Nc1nnnn1C2c1ccccc1OC (centres undefined),/,91*,7,/,/
CCOC(=O)Cn1c(S(=O)(=O)Cc2ccccc2Cl)nc(-c2ccccc2)c1-c1ccccc1,33,88*,20,-1,7
CCN1CCN(C(=O)CN2C(=O)c3ccccc3S2(=O)=O)CC1,9,-5,-16,-4,8
Cc1cc(C)n(-c2nc3ccccc3nc2Nc2ccc3c(c2)OCO3)n1,4,-10,1,2,1
C=C1C(=O)OC2CC1C(O)CC(C)=CCCC(C)=CC(O)CC2C (centres undefined),/,96*,20,/,/
CC(=O)c1cccc(-c2csc3ncnc(Sc4nnnn4C)c23)c1,/,95*,/,/,/
Cc1sc2nc(-c3ccncc3)[nH]c(=O)c2c1-c1ccccc1,-20,/,/,21,5
O=C(CSc1nnc(-c2ccco2)o1)N1CCCCC1,-2,-36,-42,-30,-56
Cc1cc(C)c(S(=O)(=O)/N=C2/C=C(Sc3ncn[nH]3)C(=O)c3ccccc32)cc1C,/,94*,1,/,/
COc1ccc(-n2c(O)c(/C=N/Nc3nc(C)cc(C)n3)c3ccccc3c2=O)cc1OC,49,91*,29,13,2
COc1ccc(OC)c(C(c2nnnn2Cc2ccccc2)N2CCN(C3CCCCC3)CC2)c1 (centres undefined),22,90*,0,14,-5
O=C(N[C@H]1C/C=C\C[C@H](CC(=O)N(CCO)Cc2ccccc2)C(=O)N[C@@H](c2ccccc2)COC1=O)OCC1c2ccccc2-c2ccccc21,9,38,66*,-11,-3
COc1ccc(CCNC(=O)c2cc3c(=O)n(C)c4ccccc4c3n2C)c(OC)c1,20,-9,7,9,3
CCN=C1NN=C(c2cc(C)n(Cc3ccco3)c2C)CS1,7,37,71*,9,13
Cc1cc(=O)[nH]c(NN=Cc2cc(Br)ccc2O)n1,/,74,76*,/,/
COc1cccc2c1C(=O)c1c(O)c3c(c(O)c1C2=O)CC(O)(C(=O)CO)CC3OC1CC(N(C)C)C(O)C(C)O1 (centres undefined),/,97*,85*,/,/
O[C@H]1CN(CC2CCCCC2)[C@@H](c2ccc(Cl)cc2)C[C@@H]1n1cc(C2CC2)nn1,/,74,/,/,/

# Screening data: PubChem BioAssay, several laboratories
